# Source: PubChem BioAssay (National Center for Advancing Translational Sciences (NCATS))
# Marburg entry inh = qHTS for inhibitors of binding or entry into cells for Marburg Virus; Marburg virus pseudotyped entry inhibition, cell reporter; Potency, µM (titrated, usually from 37.8 µM), without a hit: at the highest dose activity change, negative = inhibition, actives largely listed as inhibitors; 300,000 tested, 1.8% active; AID 540276, 2011; calls by dose curve; tested in HEK293 cells; also: potency is read from the fitted curve at half-maximal effect
# Vaccinia Venus = qHTS for Stage-Specific Inhibitors of Vaccinia Orthopoxvirus: Venus Reporter Primary qHTS | Vaccinia virus Venus reporter expression, fluorescence | Potency, µM (doses to about 36.5 µM), for inactives: top-dose activity change, negative = inhibition, usual class: inhibitors | 330,000 tested, 0.46% active | AID 720580, 2013; calls by dose curve; tested in A549 cells; also: potency is read from the fitted curve at half-maximal effect; nearly all actives have a fitted effect of over 30% in size
# FMDV antiviral = High Throughput Screening for Foot and Mouth Disease Virus Antivirals. 410,000 tested, 1.2% active. FMDV antiviral cell-based qHTS. Potency, µM (top dose mostly 57.9 µM), inactives show at the highest dose activity change, negative = inhibition, actives largely listed as inhibitors; calls by dose curve; tested in HEK293T cells; also: read-out not given here; potency is read from the fitted curve at half-maximal effect; nearly all actives have a fitted effect of over 45% in size
# Lassa entry inh = qHTS for Inhibitors of binding or entry into cells for Lassa Virus; Lassa virus pseudotype entry inhibition, cell reporter; Potency, µM (titrated, usually from 37.9 µM), inactives show at the highest dose activity change, negative = inhibition, most hits filed as inhibitors; 300,000 tested, 1.2% active; AID 540256, 2011; calls by dose curve; tested in HEK293 cells; also: potency is read from the fitted curve at half-maximal effect; nearly all actives have a fitted effect of over 50% in size
# HCMV inh = qHTS Assay for inhibitors of the human cytomegalovirus (HCMV); HFF cells, HCMV-luciferase reporter, 72 h; hits give low values; activity change, negative = inhibition, % at 57.5 µM; 410,000 tested, 4.5% active; AID 1259415, 2018; in the data active = activity change below about -60%; inconclusive = no clear call, values can overlap the other calls; inactive = above about -39%
#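 Two compound doses tested in HFFs infected with HCMV-luciferase, MOI 1 PFU/cell, 72 h at 37C. Lysate luminescence read with OneGlo; data normalized against buffer-only and 10uM Salinomycin inhibitor controls.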
# VACV mCherry inh = qHTS for Stage-Specific Inhibitors of Vaccinia Orthopoxvirus: mCherry Reporter Primary qHTS; Potency, µM (doses to about 36.5 µM), for the others: at the top dose activity change, negative = inhibition, hits mostly inhibitors; 310,000 tested, 0.63% active; Vaccinia virus mCherry reporter infection, fluorescence; calls by dose curve; tested in A549 cells; also: potency is read from the fitted curve at half-maximal effect; nearly all actives have a fitted effect of over 35% in size
# * = called active by the depositor; i = inactive; ? = inconclusive; nt = no result given; [ ] = another dose, or the depositor's remark. An excerpt weighted towards active compounds, which were near 6.5% of everything screened. % is scaled to controls: 0 for no effect and ±100 for the full control effect.
SMILES,Marburg entry inh,Vaccinia Venus,FMDV antiviral,Lassa entry inh,HCMV inh,VACV mCherry inh
COc1ccc(CN2CCN(Cc3ccccc3OC)CC2)cc1,nt,nt,-23%,nt,9,nt
CC(C)CSc1nnc(CNC(=O)c2ccccn2)n1C,nt,-16%,-8%,nt,nt,i
O=S(=O)(c1ccc(F)cc1)N1CCc2ccccc21,nt,nt,-21%,nt,-34,nt
Cc1ccc(C(=O)Nc2ccc3oc(-c4ccc(C(C)(C)C)cc4)nc3c2)cc1,nt,-11%,?,-9%[46.1 µM],-11,-8%
CSCCC(NC(=O)c1ccc(Cl)cc1Cl)C(=O)N1CCN(C(=O)c2ccccc2)CC1 (configuration not stated),nt,nt,-14%,nt,0,nt
COc1ccc(NS(=O)(=O)c2c(C)n(C)c(=O)n(C)c2=O)cc1OC,nt,1%,-5%,nt,18,-21%
COc1cc2[nH]c(=O)n(CCC(=O)N3CCc4ccccc4C3)c(=O)c2cc1OC,-5%,-13%,-7%,-3%,5,-11%
CC1CCN(C(=O)Nc2ccc3nc(-c4ccco4)c(-c4ccco4)nc3c2)CC1,nt,7%,nt,nt,nt,-6%
Cc1[nH]n(-c2ccccc2)c(=O)c1/C=N/NC(=O)c1ccccc1F,nt,nt,43%,nt,-94*,nt
CC1CC(C)CN(c2nc(NCc3ccco3)nc(N)c2[N+](=O)[O-])C1 (configuration not stated),-10%,-14%,?,?,-67*,-1%
O=C(CCl)N1c2ccccc2Sc2ccc3ccccc3c21,nt,10µM*,32µM*,nt,nt,?
Clc1ccc2c(c1)-n1cc(-c3ccccc3)nc1CO2,13%[46.1 µM],-7%,19%,3%[46.1 µM],107,-8%
CCN1CCN(c2ccc(S(=O)(=O)N3CCOCC3)cc2NC(=O)/C=C/c2ccc(C)cc2)CC1,?,-15%,-20%,-24%,3,-28%
Cc1ccc(NC(=O)ON=C2CCCC2)cc1,10µM*,-15%,-5%,1.4µM*,-6,-6%
CC12CCC(O)CC1CCC1C2CCC2(C)C(C3=CC(=O)OC3)C(O)CC12O (configuration not stated),0.63µM*,1.8µM*,?,3.2µM*,-97*,1.3µM*
COc1ccccc1-n1cc(CN2CCOc3ccc(CN4C[C@@H](C)O[C@@H](C)C4)cc3C2)cn1,nt,1%,-22%,nt,nt,-12%
COc1ccc(-c2cnnc(N/N=C/c3ccc(O)cc3)n2)cc1,?,-16%,0%,2µM*,-71*,-26%
CCC(C)Nc1nc(-c2ccccn2)nc2ccccc12 (configuration not stated),nt,nt,?,nt,-99*,nt
NS(=O)(=O)c1ccc(NC(=O)c2ccc(S(=O)(=O)N3CCc4ccccc43)cc2)cc1,nt,?,-1%,nt,2,?
Cn1c(-c2ccccc2)cc2ccccc21,-25%,5%,35%,-25%,16,-8%
CC(C)c1nc(SCC(=O)Nc2ccc(N(C)C)cc2)c2ccccc2n1,nt,nt,?,nt,-77*,nt
CCC[C@H]1[C@@H](NS(=O)(=O)c2ccccc2C)CC[C@@]23CCCN2C(=O)CCC[C@@H]13,nt,nt,nt,nt,-26,nt
Cc1[nH]c2ccc(-c3nnc(SCC(=O)c4ccc(F)cc4)o3)cc2c1C,-22%,-14%,nt,9.2µM*,?,-23%
CCc1ccc(C(=O)c2cn(Cc3ccccc3)c3cc(OC)c(OC)cc3c2=O)cc1,?,-14%,-27%,-7%[46.1 µM],-65*,i
COc1ccc(C2c3c(ncn(Cc4ccco4)c3=N)Oc3ccc4ccccc4c32)cc1 (configuration not stated),?,-26%,-7%,?,158,-15%
